Six1-Eya2 inh: qHTS Assay for Inhibitors of the Six1/Eya2 Interaction; activity change, % (no concentration beside the values); AlphaScreen GST-Six1/His-Eya2 binding, biochemical; stronger effect = lower value; Homeobox protein SIX1 (Homo sapiens) + Protein phosphatase EYA2 (Homo sapiens), …; 0.56% of 360,000 active; in the data active means activity change below about -65%; inconclusive means mostly about -30% to -63%; further: on the % scale 0 is the no-effect control and ±100 the full control effect
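AlphaScreen with GST-Six1 and His-Eya2 (5X mix: 250 nM and 500 nM), glutathione donor and nickel acceptor beads; buffer 50 mM Tris pH 8.0, 300 mM NaCl, 1 mM TCEP; 1 h at 37 C in the dark.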
CtBP-E1A inh: qHTS Assay for Inhibitors of the CtBP/E1A Interaction; AlphaScreen GST-E1A/His-CtBP binding, 1536-well; stronger effect = lower value; activity change, % (test concentration not listed); CtBP / adenovirus E1A interaction (AlphaScreen); 0.49% of 340,000 active; AID 651724, 2012; in the data active means activity change below about -65%; inconclusive means mostly about -30% to -63%; further: on the % scale 0 is the no-effect control and ±100 the full control effect
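Steps: dispense buffer (Tris pH 8.0, NaCl 300 mM, TCEP 1 mM, BSA, Tween 20); add 5X protein mix (GST-E1A, His-CtBP, 125 nM each); pin 23 nL compound; 2 h at 37 °C, dark; add 5X beads (50 ug/mL); 1 h; read.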
HP1b binding inh: HTS for Inhibitors of HP1-beta Chromodomain Interactions with Methylated Histone Tails; Chromobox protein homolog 1 (Homo sapiens), P83916; AlphaScreen HP1-beta / biotin-H3K9me3 peptide binding; Potency, µM (doses to about 114 µM), for inactives: top-dose activity change, negative = inhibition, hits mostly inhibitors; 0.56% of 390,000 active; further: potency means the concentration at half of the fitted maximal effect; nearly all actives have a fitted effect of over 70% in size
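AlphaScreen: HP1-beta (50 nM) preformed 30 min with biotin-H3(1-18)K9me3 peptide (50 nM) in PBS pH 7.4, 0.01% Tween-20. Compound added for 30 min at RT, then streptavidin donor/nickel chelate acceptor beads (10 ug/mL) for 30 min.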
BAZ2B inh: qHTS Assay for Inhibitors of BAZ2B | Bromodomain adjacent to zinc finger domain protein 2B (Homo sapiens), Q9UIF8 | AlphaScreen BAZ2B-H3K14Ac peptide displacement | Potency, µM (highest dose often 114 µM), inactives show top-dose activity change, negative = inhibition, usual class: inhibitors | 4.4% of 360,000 active | AID 504333, 2011; further: potency means the concentration at half of the fitted maximal effect; on the % scale 0 is the no-effect control and ±100 the full control effect; nearly all actives have a fitted effect of over 60% in size
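Complex of BAZ2B and biotin-H3K14Ac (50 nM apiece) forms over 30 min at RT, then faces library compounds up to 110 uM for another 30 min; AlphaScreen beads added, 20 min dark incubation, luminescence read.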
JMJD2A Tudor inh: qHTS Assay for Inhibitors of JMJD2A-Tudor Domain; Potency, µM (top dose mostly 114 µM), inactives show at the top dose activity change, negative = inhibition, usual class: inhibitors; AlphaScreen JMJD2A-Tudor / H3K4me3 peptide binding; AID 504339, 2011; 4.4% of 390,000 active; further: potency means the concentration at half of the fitted maximal effect; on the % scale 0 is the no-effect control and ±100 the full control effect; nearly all actives have a fitted effect of over 50% in size
G9a inh: qHTS Assay for Inhibitors of Histone Lysine Methyltransferase G9a | Histone-lysine N-methyltransferase EHMT2 (Homo sapiens), Q96KQ7 | G9a H3K9 monomethylation, AlphaScreen, 2 h | Potency, µM (doses to about 102 µM), without a hit: top-dose activity, negative = inhibition, usual class: inhibitors | 8.8% of 350,000 active | AID 504332, 2011; further: potency means the concentration at half of the fitted maximal effect; on the % scale 0 is the no-effect control and ±100 the full control effect; nearly all actives have a fitted effect of over 75% in size
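Methyltransferase reactions run at room temperature for 2 h (20 nM enzyme, 500 nM biotin-H3K9 peptide, 20 uM SAM) after a 15 min compound preincubation; product detected by AlphaScreen beads and anti-H3K9me1 antibody.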
Numbers without * were called inactive; [ ] = remark or other dose. Sampled rows, rich in hits. Any-hit rate of the full collection: about 10%. Unless noted, the call rests on the fitted dose curve; in most records, active means well fitted inhibition curve with a large enough effect; inconclusive means small, poorly fitted or top-dose-only effect; inactive means no such curve, though single readings can be large or run the other way.

How did COc1ccc(N(C(=O)COc2ccc(Br)cc2)S(=O)(=O)c2ccc(C)cc2)cc1 do in these assays?
HP1b binding inh: 27%; BAZ2B inh: -4%; JMJD2A Tudor inh: -5%; G9a inh: -44%[59 µM]

What do the screens show for `C[C@@H](C(=O)Nc1ccc2ccccc2c1)[C@H]1C[C@]1(C)[C@H](NS(=O)(=O)c1ccc(-c2ccccc2)cc1)c1ccccc1`?
Six1-Eya2 inh: -7; CtBP-E1A inh: -1; HP1b binding inh: 15%; BAZ2B inh: 0%; JMJD2A Tudor inh: -25%; G9a inh: -50%

How did CN(Cc1ccsc1)C(=O)CCc1nnc(Cc2c[nH]c3ccccc23)o1 do in these assays?
Six1-Eya2 inh: 0; CtBP-E1A inh: 2; HP1b binding inh: -16%; BAZ2B inh: -1%; JMJD2A Tudor inh: 45µM*; G9a inh: 9%

Results for Cc1ccc(N(C)C(=O)c2noc3c2CCCCC3)cc1C ?
HP1b binding inh: 12%; BAZ2B inh: 11%[57.1 µM]; JMJD2A Tudor inh: -6%; G9a inh: 1%[59 µM]

What do the screens show for `O=C(CN1CCN(Cc2ccccc2)C1=O)NCc1ccc(Cl)cc1`?
Six1-Eya2 inh: -5; CtBP-E1A inh: 6; HP1b binding inh: 26%; BAZ2B inh: 1%; JMJD2A Tudor inh: 11%; G9a inh: 0%[59 µM]

How did O=[N+]([O-])c1ccc(CNc2ccc(F)cc2)s1 do in these assays?
Six1-Eya2 inh: -2; CtBP-E1A inh: -8; HP1b binding inh: -21%; BAZ2B inh: 40µM*; JMJD2A Tudor inh: inconclusive; G9a inh: 45µM*

What do the screens show for `c1ccc(C2(CNc3ccccn3)CCCC2)cc1`?
Six1-Eya2 inh: 2; CtBP-E1A inh: 5; HP1b binding inh: 29%; BAZ2B inh: 9%; JMJD2A Tudor inh: -10%; G9a inh: 50µM*

What do the screens show for `COc1cccc(Nc2ccc(N3CCCCC3)cc2)c1OC`?
HP1b binding inh: 32µM*; BAZ2B inh: 14µM*; JMJD2A Tudor inh: 32µM*; G9a inh: -23%[0.501 µM]

What do the screens show for `O=C(CSc1nnc(COc2ccc(Cl)cc2)o1)Nc1nccs1`?
Six1-Eya2 inh: -87*; CtBP-E1A inh: inconclusive

Results for Cc1cc2c(s1)c(/C=N/O)c(C(=O)NCc1ccccc1F)n2C ?
JMJD2A Tudor inh: -31%

How did Cc1ccc(Cl)cc1Nc1sc(C(=O)c2ccc(F)cc2)c(N)c1S(C)(=O)=O do in these assays?
HP1b binding inh: 53%; BAZ2B inh: -19%; JMJD2A Tudor inh: -10%; G9a inh: 2%[59 µM]

How did Cc1cccc(Nc2nc(N)nc(CN3CCN(c4ccc(F)cc4)CC3)n2)c1 do in these assays?
Six1-Eya2 inh: -25; CtBP-E1A inh: inconclusive; HP1b binding inh: -2%; BAZ2B inh: -91%; JMJD2A Tudor inh: 56µM*; G9a inh: 45µM*

Results for O=C(CCN1CCCCC1)c1ccccc1 ?
Six1-Eya2 inh: 3; CtBP-E1A inh: 7; HP1b binding inh: 30%; BAZ2B inh: 29%; JMJD2A Tudor inh: -11%; G9a inh: inconclusive

How did COc1ccc(NC(=O)C2CCCN2C(=O)NCc2ccccc2)cc1 (centres undefined) do in these assays?
Six1-Eya2 inh: 1; CtBP-E1A inh: -23; HP1b binding inh: 1%; BAZ2B inh: 3%; JMJD2A Tudor inh: 14µM*; G9a inh: -4%[12.7 µM]

Results for COc1ccc(CN(Cc2ccccc2)C(=O)c2ccccc2O)cc1 ?
JMJD2A Tudor inh: 68%

Bioassay records from PubChem.
